Bioassay records deposited in PubChem by several laboratories.
Shown are actives, neighbours in structure and some others; about 3.7% of the full set was active somewhere.
BoNT-A LC inh2: blocks Botulinum neurotoxin A light chain protease. inhibition, % at 10 µM. 360,000 tested, 0.17% active. multiplex microsphere protease substrate cleavage, flow cytometry
Bead autofluor: counter-screen for toxin protease inhibitors: compound fluorescence; compound autofluorescence counterscreen, microsphere flow cytometry; stronger effect = higher value; AID 624483; fluorescence intensity (test concentration not listed); 360,000 tested, 3.1% active; in the data active means fluorescence intensity above about 16000; inconclusive means no clear call, values can overlap the other calls
BoNT-F LC inh: blocks Botulinum neurotoxin F light chain protease | Multiplex microsphere protease cleavage assay, flow cytometry | inhibition, % at 10 µM | 360,000 tested, 0.22% active; in the data active means inhibition above about 35%, passing the limit was not always enough; inconclusive means no clear call, values can overlap the other calls
Anthrax LF inh2: blocks Bacillus anthracis lethal factor protease. multiplex microsphere protease cleavage assay, LF. inhibition, % at 10 µM. P15917. 360,000 tested, 0.12% active
BH1578 lux ind: induces V. cholerae light production without autoinducers; V. cholerae BH1578 lux reporter, luminescence, 6 h; activation, % at 18.7 µM; 350,000 tested, 0.16% active; AID 588436; in the data active means activation mostly above about 9.7%, no sharp cut-off; inconclusive means no clear call, values can overlap the other calls; inactive means mostly below about 3.7%
BJeLR viability: BJeLR cell viability loss | BJeLR (HRASV12) viability, CellTiter-Glo ATP luminescence, 48 h | inhibition, % (test concentration not listed) | 300,000 tested, 0.17% active | AID 1554; in the data active means inhibition above about 50%; inconclusive means no clear call, values can overlap the other calls
Each line names hits and unclear results; the compound was inactive in the other large screens; ! = a repeat was not active. Unless noted, no stated cut-off is given here; in the data, active means inhibition above about 30%; inconclusive means no clear call, values can overlap the other calls; inactive means below that.

CC(=O)c1c(O)cc(C)n(-c2ccc(F)cc2)c1=O	none
OCC[C@@H]1C[C@H](O)[C@@H](O)[C@@]2(OCc3cc(C(F)(F)F)ccc32)O1	none (no result: BJeLR viability)
CCC1(CC)C(=O)NC(=NCCc2c[nH]c3ccccc23)NC1=O	Bead autofluor 17043
COc1cc(NC(=O)c2c(F)c(F)c(F)c(F)c2F)c(OC)cc1Cl	Bead autofluor 21733
Cc1nc2cc(-c3ccc(Cl)cc3)nn2c(C)c1CCC(=O)NCc1ccco1	none
Cc1cccc(NC(=O)CN(C)S(=O)(=O)c2ccc(Br)cc2)n1	BoNT-A LC inh2 inconclusive, Bead autofluor 17225
CCN(CC)c1ccc(/C=C/C(=O)C2C(=O)C=C(C)OC2=O)cc1 (configuration not stated)	BoNT-A LC inh2 70.0, Bead autofluor 66487, BoNT-F LC inh 154.2, Anthrax LF inh2 73.0
COc1ccc(NC(=O)N(C)C[C@@H]2OCc3cnnn3CCCC(=O)N([C@H](C)CO)C[C@@H]2C)cc1	none (no result: BJeLR viability)
CCCCOCCCNc1ncnc2c1[nH]c1ccccc12	Bead autofluor 23545
COc1ccc(-c2ccc(SCC(=O)NCc3ccco3)nn2)cc1	Bead autofluor 24470
COC(=O)c1ccc(-n2cncn2)c([N+](=O)[O-])c1	Bead autofluor inconclusive
Cc1ccc(S(=O)(=O)NCCCC(=O)O)cc1	none
O=C(Nc1ccc2c(c1)OCO2)c1csc([C@@H]2O[C@H](CO)[C@H](O)[C@H](O)[C@H]2O)n1	none (no result: BJeLR viability)
O=C(NCCc1ccccc1)C(c1cccs1)N(C(=O)CCl)c1ccc(Cl)cc1 (configuration not stated)	BJeLR viability 117.2
C[C@H](CO)N1C[C@H](C)[C@H](CN(C)S(=O)(=O)c2ccccc2F)OCc2cnnn2CCCC1=O	none (no result: BJeLR viability)
CCC(C)NC(=O)CSc1nc2ccccc2c(=O)n1CCCC(=O)NCC1CCCO1 (configuration not stated)	BoNT-A LC inh2 inconclusive, Bead autofluor 22505
COc1cccc(-n2c(CCn3nc(C)c([N+](=O)[O-])c3C)n[nH]c2=S)c1	none
CCc1nc2c(OCc3ccc(Cl)cc3)cccn2c1N(C=O)Cc1ccccc1	none (no result: BJeLR viability)
O=[N+]([O-])c1ccccc1/C=C/CN1CCSCC1	BoNT-F LC inh inconclusive
CC1C/C(=N\NC(=S)NCc2ccccc2)CC(C)(C)C1 (configuration not stated)	BoNT-A LC inh2 inconclusive, Bead autofluor 22911
O=C(NC1CCCC1)C(c1ccco1)N(Cc1ccccc1)C(=O)c1csnn1 (configuration not stated)	BoNT-A LC inh2 inconclusive, Bead autofluor 20226
COC(=O)c1ccc(NC(=O)CSCc2ccccc2)cc1	none
O=C(O)c1cccc(CSc2nnc(Cc3ccccc3)o2)c1	BoNT-A LC inh2 inconclusive, Bead autofluor 22785
O=C(NCN1CCc2ccccc2C1)c1ccccc1	Bead autofluor 17046
COc1ccc(NC(=O)Nc2ccc(N(C)C)cc2)cc1	Bead autofluor 18854
O=C(CN1CCN(C(C(=O)Nc2cc(C(F)(F)F)ccc2Cl)c2ccccc2)CC1)NC1CC1 (configuration not stated)	none (no result: BJeLR viability)
CCCn1c(SCC(=O)N2CCCc3ccccc32)nc2c1c(=O)n(C)c(=O)n2C	Bead autofluor 21086 (no result: BJeLR viability)
CCOC(=O)C1CCCN(CCCc2ccccc2)C1 (configuration not stated)	Bead autofluor 23848!
O=C(CCCn1c(SCC(=O)NC2CCCCC2)nc2ccccc2c1=O)NCC1CCCO1 (configuration not stated)	Bead autofluor 21817
O=C(CN1CCOCC1)Nc1ccc(Cl)cc1	BoNT-F LC inh inconclusive
N#Cc1cc(Oc2ccc3ccccc3c2)c(-n2nnc3ccccc32)cc1C#N	Bead autofluor 20725
COc1ccc2cc(C(c3nnnn3Cc3ccccc3)N3CCCCCC3)c(=O)[nH]c2c1 (configuration not stated)	Bead autofluor 18165
CCn1c(SCC(=O)NCCc2ccccc2)nnc1-c1ccco1	none (no result: BH1578 lux ind)
CC(C)n1nc(C(=O)Nc2nc3ccc(S(C)(=O)=O)cc3s2)c2ccccc2c1=O	none
CCc1nnc(NC(=O)C2CCCN(c3nc4ccccc4s3)C2)s1 (configuration not stated)	Bead autofluor 19697
CC(C)(C)NC(=O)COc1ccc(-c2ccccc2)cc1	Bead autofluor 17169
Cc1ccc(C)c(Cc2c(C)nc3c(C(=O)NCc4ccc5c(c4)OCO5)cnn3c2C)c1	none (no result: BoNT-A LC inh2, Bead autofluor, BoNT-F LC inh, Anthrax LF inh2, BH1578 lux ind)
Cc1nc2ncnn2c(C)c1CCC(=O)Nc1csc(N)n1	BoNT-A LC inh2 inconclusive, Bead autofluor 18816
CC(C)C(c1nnnn1C(C)(C)C)N1CCC(Cc2ccccc2)CC1 (configuration not stated)	BoNT-A LC inh2 inconclusive, Bead autofluor 18261, BoNT-F LC inh inconclusive, Anthrax LF inh2 inconclusive
Nc1ccn([C@@H]2O[C@H](CNCc3cccc(OC4CCCC4)c3)[C@@H](O)[C@H]2O)c(=O)n1	none (no result: BJeLR viability)
Cn1cnnc1SCC(=O)NCCc1ccccc1	Bead autofluor 23752
CCCS(=O)(=O)c1nnnn1-c1cccc(OC)c1	Bead autofluor 19154
CCn1c(CSc2nc(C)cc(C)n2)nnc1SCC(=O)Nc1nc(-c2ccccc2)cs1	Bead autofluor 16261
Cc1c(C(=O)Nc2ccccc2)sc2nc(-c3ccccc3)cn12	Bead autofluor 23471
CN1CCN(c2nc3ccccn3c(=O)c2C=O)CC1	none
Cn1c(=O)c(=O)n(C)c2cc(S(=O)(=O)Nc3ccc4c(c3)OCCO4)ccc21	BoNT-A LC inh2 inconclusive, Bead autofluor 22407
Cc1ccc(NC(=O)CSCC(=O)N(C)Cc2c(F)cccc2Cl)cc1	none (no result: BJeLR viability)
Cc1cc(C(=O)CSc2nnc(-c3ccc(Cl)cc3)n2C)c(C)n1CC1CCCO1 (configuration not stated)	Bead autofluor 22941
O=C1C=CC(=NN=C(c2ccccc2)c2ccccc2)C=C1	none (no result: BH1578 lux ind, BJeLR viability)
N#Cc1cc(Oc2ccccc2)c(-n2nnc3ccccc32)cc1C#N	none
CC1(C)CC(=O)C=C(c2ccc(Oc3ccccc3)cc2)C1=O	none (no result: BJeLR viability)
CCc1sc(N(C(=O)Cc2ccccc2)c2ccccc2)nc1-c1ccccc1	none
COCc1cc(C)nc(Nc2ccccc2C)c1C#N	BoNT-A LC inh2 inconclusive, Bead autofluor 20149
O=c1c(=O)n(CCO)n(CCO)c(=O)n1CCO	none (no result: BJeLR viability)
Cc1ccc(Cl)cc1NC(=O)Cn1cc(C(F)(F)F)cc(Cl)c1=O	none
COc1ccc(Cn2nnnc2C(c2cc3ccc(OC)cc3[nH]c2=O)N2CCC(C)CC2)cc1 (configuration not stated)	Bead autofluor 31718
O=C(C[C@@H]1C[C@H]2c3cc(NC(=O)c4cccnc4)ccc3O[C@H]2[C@H](CO)O1)NCc1ccc(Oc2ccccc2)cc1	none (no result: BJeLR viability)
COc1ccccc1CCC(=O)Nc1ccc2c(c1)c(=O)n(C)n2C	none (no result: BJeLR viability)
Cc1ccc(NC(=O)COc2nc(C)cs2)cc1	Bead autofluor 16659
O=C(c1ccc(Cl)c(Cl)c1)c1cc(-c2ccccn2)c(N2CCOCC2)s1	none
COc1ccccc1OCCOCCn1cnc2ccccc2c1=O	BoNT-A LC inh2 inconclusive, Bead autofluor 19899
Cc1ccccc1C(=O)NCCc1nnc(SCC(=O)Nc2nc(-c3ccccc3)cs2)n1C	BoNT-A LC inh2 inconclusive, Bead autofluor 20936
CN(CCc1ccccc1)C(CCc1ccccc1)C(=O)Nc1ccc2c(c1)OCCO2 (configuration not stated)	none (no result: BH1578 lux ind, BJeLR viability)
CN(C)CCNc1nc(Oc2ccccc2)c2sccc2n1	none (no result: BJeLR viability)
CC(=O)NCCNc1nc2cc(-c3ccccc3C)sc2c(=O)n1C	none (no result: BJeLR viability)
